Assay results: PubChem BioAssay AID1159580 (chemical genetic matrix, 2015)
Out of some 5,500 compounds screened, about 2,000 (36%) were called active. Another 18% or so got no clear call; they are omitted. Cut-off read from the data, not from the text of the source: active = normalized growth mostly below about 0.91 (no sharp cut-off); inconclusive = no clear call, values can overlap the other calls; inactive = mostly above about 0.92. This is one part of the list.

Assay: chemical genetic growth profiling, strain panel (AID 1159580);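 note: tested at 20 µM; growth read once vehicle control cultures reached saturation at 30 °C; 1 = growth at the plate median or of vehicle wells; lower values mean less growth of the strain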
Details: growth OD

Measured: normalized growth

OCC(O)CN1CCN(c2ccccc2)CC1 (configuration not stated)
inactive: S. cerevisiae deletion strains, locus YJR075W, strain HOC1, stronger effect = lower value 0.987 | S. cerevisiae deletion strains, locus YKL009W, strain mrt4, stronger effect = lower value 1.01 | S. cerevisiae deletion strains, locus YKL068W, stronger effect = lower value 0.994 | S. cerevisiae deletion strains, locus YKL085W, strain MDH1 (second series), stronger effect = lower value 0.99 | S. cerevisiae deletion strains, locus YKL085W, strain MDH1, stronger effect = lower value 0.99 | S. cerevisiae deletion strains, locus YKL160W, strain elf1, stronger effect = lower value 0.958 | S. cerevisiae deletion strains, locus YKL190W, strain CNB1, stronger effect = lower value 1.01 | S. cerevisiae deletion strains, locus YKR001C, strain vps1, stronger effect = lower value 1 | S. cerevisiae deletion strains, locus YKR026C, strain gcn3, stronger effect = lower value 0.977 | S. cerevisiae deletion strains, locus YKR091W, strain srl3, stronger effect = lower value 0.982 | S. cerevisiae deletion strains, locus YLL001W, strain dnm1, stronger effect = lower value 0.988 | S. cerevisiae deletion strains, locus YLL026W, stronger effect = lower value 0.988 | S. cerevisiae deletion strains, locus YLL041C, strain sdh2, stronger effect = lower value 0.975 | S. cerevisiae deletion strains, locus YLR027C, strain aat2, stronger effect = lower value 0.992 | S. cerevisiae deletion strains, locus YLR039C, strain RIC1, stronger effect = lower value 1.04 | S. cerevisiae deletion strains, locus YLR058C, strain SHM2, stronger effect = lower value 0.994 | S. cerevisiae deletion strains, locus YLR102C, strain apc9, stronger effect = lower value 1 | S. cerevisiae deletion strains, locus YLR113W, strain HOG1, stronger effect = lower value 0.999 | S. cerevisiae deletion strains, locus YLR221C, strain rsa3, stronger effect = lower value 0.973 | S. cerevisiae deletion strains, locus YLR258W, strain gsy2, stronger effect = lower value 0.992 | S. cerevisiae deletion strains, locus YLR262C, strain YPT6 (second series), stronger effect = lower value 0.959 | S. cerevisiae deletion strains, locus YLR262C, strain YPT6, stronger effect = lower value 1.05 | S. cerevisiae deletion strains, locus YLR268W, strain sec22, stronger effect = lower value 0.953 | S. cerevisiae deletion strains, locus YLR320W, strain mms22, stronger effect = lower value 1 | S. cerevisiae deletion strains, locus YLR330W, strain CHS5, stronger effect = lower value 1.02 | S. cerevisiae deletion strains, locus YLR342W, strain FKS1 (second series), stronger effect = lower value 1.02 | S. cerevisiae deletion strains, locus YLR342W, strain FKS1, stronger effect = lower value 0.993 | S. cerevisiae deletion strains, locus YLR357W, strain rsc2, stronger effect = lower value 0.987 | S. cerevisiae deletion strains, locus YLR370C, strain arc18, stronger effect = lower value 0.978 | S. cerevisiae deletion strains, locus YLR371W, strain rom2, stronger effect = lower value 1 | S. cerevisiae deletion strains, locus YLR384C, strain iki3, stronger effect = lower value 0.987 | S. cerevisiae deletion strains, locus YLR418C, strain cdc73, stronger effect = lower value 0.971 | S. cerevisiae deletion strains, locus YML016C, strain PPZ1, stronger effect = lower value 0.992 | S. cerevisiae deletion strains, locus YML032C, strain rad52, stronger effect = lower value 0.988 | S. cerevisiae deletion strains, locus YML120C, strain ndi1, stronger effect = lower value 0.982 | S. cerevisiae deletion strains, locus YML124C, strain tub3, stronger effect = lower value 0.989 | S. cerevisiae deletion strains, locus YMR058W, strain fet3, stronger effect = lower value 0.969 | S. cerevisiae deletion strains, locus YMR078C, strain ctf18, stronger effect = lower value 0.978 | S. cerevisiae deletion strains, locus YMR125W, strain sto1, stronger effect = lower value 0.995 | S. cerevisiae deletion strains, locus YMR129W, stronger effect = lower value 0.981 | S. cerevisiae deletion strains, locus YMR205C, strain PFK2, stronger effect = lower value 1.01 | S. cerevisiae deletion strains, locus YMR223W, strain ubp8, stronger effect = lower value 1.01 | S. cerevisiae deletion strains, locus YMR231W, strain pep5, stronger effect = lower value 0.989 | S. cerevisiae deletion strains, locus YMR263W, strain SAP30, stronger effect = lower value 0.989 | S. cerevisiae deletion strains, locus YMR307W, strain GAS1, stronger effect = lower value 1.03 | S. cerevisiae deletion strains, locus YNL067W, strain RPL9B, stronger effect = lower value 0.988 | S. cerevisiae deletion strains, locus YNL071W, strain lat1, stronger effect = lower value 0.985 | S. cerevisiae deletion strains, locus YNL128W, strain TEP1, stronger effect = lower value 1 | S. cerevisiae deletion strains, locus YNL153C, strain GIM3, stronger effect = lower value 0.988 | S. cerevisiae deletion strains, locus YNL183C, strain NPR1, stronger effect = lower value 0.908 | S. cerevisiae deletion strains, locus YNL209W, strain ssb2, stronger effect = lower value 0.983 | S. cerevisiae deletion strains, locus YNL233W, strain BNI4, stronger effect = lower value 1.01 | S. cerevisiae deletion strains, locus YNL248C, strain rpa49, stronger effect = lower value 0.925 | S. cerevisiae deletion strains, locus YNL250W, strain rad50, stronger effect = lower value 0.988 | S. cerevisiae deletion strains, locus YNL271C, strain bni1, stronger effect = lower value 0.985 | S. cerevisiae deletion strains, locus YNL298W, strain CLA4, stronger effect = lower value 0.985 | S. cerevisiae deletion strains, locus YNL307C, strain MCK1, stronger effect = lower value 0.997 | S. cerevisiae deletion strains, locus YNL322C, strain KRE1 (second series), stronger effect = lower value 0.97 | S. cerevisiae deletion strains, locus YNL322C, strain KRE1, stronger effect = lower value 1 | S. cerevisiae deletion strains, locus YNR049C, strain mso1, stronger effect = lower value 0.974 | S. cerevisiae deletion strains, locus YNR052C, strain pop2, stronger effect = lower value 1 | S. cerevisiae deletion strains, locus YOL006C, strain TOP1, stronger effect = lower value 0.981 | S. cerevisiae deletion strains, locus YOL012C, strain htz1 0.702 | S. cerevisiae deletion strains, locus YOL147C, strain pex11, stronger effect = lower value 0.991 | S. cerevisiae deletion strains, locus YOR001W, strain rrp6, stronger effect = lower value 0.943 | S. cerevisiae deletion strains, locus YOR061W, strain CKA2, stronger effect = lower value 0.999 | S. cerevisiae deletion strains, locus YOR069W, strain VPS5, stronger effect = lower value 0.986 | S. cerevisiae deletion strains, locus YOR070C, strain gyp1, stronger effect = lower value 0.992 | S. cerevisiae deletion strains, locus YOR080W, strain dia2, stronger effect = lower value 0.988 | S. cerevisiae deletion strains, locus YOR083W, strain WHI5, stronger effect = lower value 0.934 | S. cerevisiae deletion strains, locus YOR106W, strain vam3, stronger effect = lower value 0.943 | S. cerevisiae deletion strains, locus YOR136W, strain idh2, stronger effect = lower value 0.994 | S. cerevisiae deletion strains, locus YOR144C, strain elg1, stronger effect = lower value 0.993 | S. cerevisiae deletion strains, locus YOR184W, strain ser1, stronger effect = lower value 1 | S. cerevisiae deletion strains, locus YOR231W, strain MKK1, stronger effect = lower value 0.979 | S. cerevisiae deletion strains, locus YOR265W, strain rbl2, stronger effect = lower value 0.985 | S. cerevisiae deletion strains, locus YOR270C, strain vph1, stronger effect = lower value 0.981 | S. cerevisiae deletion strains, locus YOR290C, strain snf2, stronger effect = lower value 0.962 | S. cerevisiae deletion strains, locus YOR316C, strain cot1, stronger effect = lower value 0.985 | S. cerevisiae deletion strains, locus YPL051W, strain arl3, stronger effect = lower value 0.974 | S. cerevisiae deletion strains, locus YPL055C, strain LGE1, stronger effect = lower value 1 | S. cerevisiae deletion strains, locus YPL078C, strain atp4, stronger effect = lower value 0.932 | S. cerevisiae deletion strains, locus YPL106C, strain sse1, stronger effect = lower value 0.961 | S. cerevisiae deletion strains, locus YPL240C, strain hsp82, stronger effect = lower value 0.972 | S. cerevisiae deletion strains, locus YPL241C, strain CIN2, stronger effect = lower value 0.997 | S. cerevisiae deletion strains, locus YPL256C, strain CLN2, stronger effect = lower value 0.964 | S. cerevisiae deletion strains, locus YPR119W, strain clb2, stronger effect = lower value 0.992 | S. cerevisiae deletion strains, locus YPR141C, strain kar3, stronger effect = lower value 0.987 | S. cerevisiae deletion strains, locus YPR163C, strain tif3, stronger effect = lower value 0.988 | S. cerevisiae deletion strains, locus YPR167C, strain met16, stronger effect = lower value 0.989 | S. cerevisiae deletion strains, strain wtn01, stronger effect = lower value 0.95 | S. cerevisiae strains, strain wild type, stronger effect = lower value 1
